# Compound activity (PubChem)
# The full list was thinned out, with hits kept by preference.
# Pf Dd2 inh = inhibitors of Plasmodium falciparum Dd2 growth; P. falciparum Dd2 growth, SYBR Green, 72 h; Potency, µM (doses to about 28.9 µM), inactives show top-dose activity, negative = inhibition, usual class: inhibitors; 120,000 compounds, 4.3% hits; active = well fitted inhibition curve with a large enough effect;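 also: plate controls were DMSO vehicle for no effect and reference drug for full effect; nearly all actives have a fitted effect of over 65% in size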
#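 Readout: SYBR Green fluorescence, 485 nm excitation, 535 nm emission, after ~16 h lysis at 37C. Before that, Dd2-infected red cells (2.5% hematocrit) grew 72 h with compound, 29 uM top final concentration.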
# Starred values were filed as active, the others as inactive; i = inactive; [ ] = remark or other dose. Potency is read from the fitted curve at half-maximal effect.
SMILES,Pf Dd2 inh
CCOc1ccc(NC(=O)c2cc3nc(-c4ccc(OC)cc4)cc(C(F)(F)F)n3n2)cc1,70%
Cc1c(Cl)cccc1NC(=O)Cn1ccn2nc(-c3ccccc3)c(CO)c2c1=O,1%
Cc1ccccc1-c1nccn2c(C3CN(Cc4ccc(O)cc4)C3)ncc12,11µM*
Cc1ocnc1C(=O)N1CCC2(CCC(=O)N(CC(C)O)C2)CC1 (configuration not stated),-4%
COc1ccc(-c2cn(C[C@H]3C[C@@H]4CCN3C[C@@H]4C(=O)N(C)C)nn2)cc1,-12%[44.1 µM]
CCC1=C(C(=O)OC)C(c2ccccc2)N2C(CC(=O)N3CCOCC3)=CSC2=N1 (configuration not stated),i
CC(=O)NC1(C)CCN(c2cccc(C(F)(F)F)c2)CC1,-19%[44.1 µM]
Cc1ccc(C)c(N2CCN(CCCNC(=O)c3cnn(-c4ccccc4Cl)c3C3CCN(C(=O)OC(C)(C)C)CC3)CC2)c1,2.2µM*
Cn1c(SCc2ccc(F)cc2)nc2ccc(C(=O)NCc3cccc(Cl)c3)cc21,10µM*
CC(=O)Nc1ccc(C(=O)N2CCN(c3cc(-c4ccc(F)cc4)[nH]n3)CC2)cc1,i
CN(Cc1ccc(N2CCOCC2)cc1)C(=O)[C@H]1CN(Cc2ccccc2)C[C@H]1C(=O)O,-16%
CCCS(=O)(=O)N1CC[C@@H]2COCCN(Cc3ccccc3)[C@@H]2C1,-18%
O=C(Cc1ccc(Cl)cc1)N1CCC(n2cc(-c3nc(-c4ccccc4)no3)nn2)CC1,2µM*
COc1ccc(C2CC(=O)c3c([nH]c(C(=O)OC4CCC(C)CC4)c3C)C2)cc1OC (configuration not stated),-16%
CCc1cc(NCC(O)CN2CCCC2)ncn1 (configuration not stated),5%
CC[C@H]1CN(C(=O)Nc2cccc(C(F)(F)F)c2)CC[C@H]1CC(=O)NCCN1CCCCC1,-6%
NCc1cccc(-c2cncnc2)c1,6%[44.1 µM]
COc1cc2c(cc1CN1CCCC(CO)(CC=C(C)C)C1)OCCO2 (configuration not stated),7.9µM*
c1cncc(CN2CCOC[C@H]2c2ncc(-c3cccnc3)[nH]2)c1,3%[44.1 µM]
COc1ccc(CN2C(=O)c3oc4ccc(F)cc4c(=O)c3C2c2ccc(O)cc2)cc1 (configuration not stated),-12%
COc1ccc(OC2CN(CCC(C)C)C2)cc1,-20%[44.1 µM]
Cn1c(CN2CCC3(CCNCC3)C2)nc2ccccc21,-5%
CSCC(=O)N[C@H]1CN(Cc2cn(CCO)nc2C)C[C@@H]1C1CC1,1%
CCC(C)NC(=O)c1ccc2c(c1)N(Cc1ccccc1)C(=O)c1ccccc1S2 (configuration not stated),-30%
COC(=O)c1ccc2c(=O)n(CCCCCC(=O)N3CCN(c4cc(Cl)ccc4C)CC3)c(=O)[nH]c2c1,10µM*
SMILES,Pf Dd2 inh
COc1ccc2c(c1)CCc1sc(NC(=O)c3cccc(Br)c3)nc1-2,-16%
Cc1ccc(C(=O)N2CCC(N3CCOCC3=O)CC2)cc1,1%
COc1ccc(-c2cnc(Nc3ccc(CN4CCN(C)CC4)cc3)c3c2CCO3)cn1,6.3µM*
Cc1ccccc1CCC1CCCN(C(=O)c2ccccc2-c2nn[nH]n2)C1 (configuration not stated),-14%
COC[C@@H]1CN(Cc2cnn(C)c2C)C[C@H]1C(=O)NC1CC1,11%
CCOc1ccc(C(=O)N2CCC(c3n[nH]c(=O)n3-c3ccc(C)cc3)CC2)cc1,i
CCOC(=O)c1[nH]c(C)c(CCC(=O)NCc2ccccc2)c1C,1%
OC1(c2csc(CN3CCN(c4ccccn4)CC3)n2)CCN(CC2CCCCC2)CC1,-8%
COc1ccccc1CC(=O)N1CCCc2ncc(C(=O)N3CCCC[C@@H]3Cc3ccccc3)cc21,7.9µM*
CN1C[C@@H](NC(=O)c2ccccn2)C[C@H]1c1nc(-c2ccc(Cl)cc2)no1,i
Cc1ccc(C)c(-n2cc(CN(C)CCO)c(-c3ccccc3)n2)c1,-18%
O=C(c1ccc(Cl)cc1)N1CC2(CCN(C3COC3)C2)Cc2ccccc21 (configuration not stated),-23%
CCC(C(=O)N1CCN(c2ccc(C#N)cn2)CC1)n1cccn1 (configuration not stated),1%
CCSc1ncc(Cl)c(C(=O)Nc2cccc(Cl)c2)n1,24%
CC(=O)N1CCCn2nc(C)c(-c3ccccc3OCc3ccccc3)c21,i
O=C(NCc1ccncc1)c1cn(C2CN(C(=O)Nc3ccc4c(c3)OCCO4)C2)nn1,-11%
COC1CCCN(Cc2cn(-c3ccc(F)cc3)nc2-c2ccccc2Cl)C1 (configuration not stated),13µM*
CN(CC1CCOCC1)C(=O)Nc1cc(F)c(F)c(F)c1,-16%
COc1cc(Cl)cc(CN2CCN(c3ncccc3C#N)CC2)c1OC,i
